Results taken from PubChem BioAssay AID1159580 (chemical genetic matrix, 2015).
Several values for one entry are separate records, joined by “and”; a condition that tells them apart may be missing. Equal entries are not always repeated. Among all 5,500 compounds or so, about 2,000 (36%) were called active. Roughly 18% stayed inconclusive and do not appear here. Cut-off read from the data, not from the text of the source: active = normalized growth mostly below about 0.91 (no sharp cut-off); inconclusive = no clear call, values can overlap the other calls; inactive = mostly above about 0.92. The list shows a part of the results.

Experiment: chemical genetic growth profiling, strain panel (AID 1159580);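 note: tested at 20 µM; growth read once vehicle control cultures reached saturation at 30 °C; 1 = growth at the plate median or of vehicle wells; lower values mean less growth of the strain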
Conditions: growth OD

Measured: normalized growth

COc1ccc(C(=O)N2CCCC2=O)cc1
inactive: S. cerevisiae deletion strains, locus YJR075W, strain HOC1, active compounds read low 0.99 | S. cerevisiae deletion strains, locus YKL009W, strain mrt4, active compounds read low 0.97 | S. cerevisiae deletion strains, locus YKL068W, active compounds read low 0.976 | S. cerevisiae deletion strains, locus YKL085W, strain MDH1 (second series), active compounds read low 0.984 | S. cerevisiae deletion strains, locus YKL085W, strain MDH1, active compounds read low 0.984 | S. cerevisiae deletion strains, locus YKL160W, strain elf1, active compounds read low 0.952 | S. cerevisiae deletion strains, locus YKL190W, strain CNB1, active compounds read low 0.993 | S. cerevisiae deletion strains, locus YKR001C, strain vps1, active compounds read low 0.968 | S. cerevisiae deletion strains, locus YKR026C, strain gcn3, active compounds read low 0.976 | S. cerevisiae deletion strains, locus YKR091W, strain srl3, active compounds read low 0.969 | S. cerevisiae deletion strains, locus YLL001W, strain dnm1, active compounds read low 0.963 | S. cerevisiae deletion strains, locus YLL026W, active compounds read low 0.98 | S. cerevisiae deletion strains, locus YLL041C, strain sdh2, active compounds read low 0.986 | S. cerevisiae deletion strains, locus YLR027C, strain aat2, active compounds read low 0.963 | S. cerevisiae deletion strains, locus YLR039C, strain RIC1, active compounds read low 0.947 | S. cerevisiae deletion strains, locus YLR058C, strain SHM2, active compounds read low 0.978 | S. cerevisiae deletion strains, locus YLR102C, strain apc9, active compounds read low 0.979 | S. cerevisiae deletion strains, locus YLR221C, strain rsa3, active compounds read low 0.945 | S. cerevisiae deletion strains, locus YLR258W, strain gsy2, active compounds read low 0.98 | S. cerevisiae deletion strains, locus YLR262C, strain YPT6 (second series), active compounds read low 0.967 | S. cerevisiae deletion strains, locus YLR262C, strain YPT6, active compounds read low 0.902 | S. cerevisiae deletion strains, locus YLR268W, strain sec22, active compounds read low 0.971 | S. cerevisiae deletion strains, locus YLR320W, strain mms22, active compounds read low 0.933 | S. cerevisiae deletion strains, locus YLR330W, strain CHS5, active compounds read low 0.986 | S. cerevisiae deletion strains, locus YLR342W, strain FKS1 (second series), active compounds read low 0.995 | S. cerevisiae deletion strains, locus YLR342W, strain FKS1, active compounds read low 0.99 | S. cerevisiae deletion strains, locus YLR357W, strain rsc2, active compounds read low 0.991 | S. cerevisiae deletion strains, locus YLR370C, strain arc18, active compounds read low 0.963 | S. cerevisiae deletion strains, locus YLR371W, strain rom2, active compounds read low 0.993 | S. cerevisiae deletion strains, locus YLR384C, strain iki3, active compounds read low 0.958 | S. cerevisiae deletion strains, locus YLR418C, strain cdc73, active compounds read low 0.967 | S. cerevisiae deletion strains, locus YML016C, strain PPZ1, active compounds read low 0.983 | S. cerevisiae deletion strains, locus YML032C, strain rad52, active compounds read low 1 | S. cerevisiae deletion strains, locus YML120C, strain ndi1, active compounds read low 0.94 | S. cerevisiae deletion strains, locus YML124C, strain tub3, active compounds read low 0.994 | S. cerevisiae deletion strains, locus YMR058W, strain fet3, active compounds read low 0.971 | S. cerevisiae deletion strains, locus YMR078C, strain ctf18, active compounds read low 0.974 | S. cerevisiae deletion strains, locus YMR125W, strain sto1, active compounds read low 0.973 | S. cerevisiae deletion strains, locus YMR129W, active compounds read low 0.986 | S. cerevisiae deletion strains, locus YMR205C, strain PFK2, active compounds read low 0.971 | S. cerevisiae deletion strains, locus YMR223W, strain ubp8, active compounds read low 0.995 | S. cerevisiae deletion strains, locus YMR231W, strain pep5, active compounds read low 0.978 | S. cerevisiae deletion strains, locus YMR263W, strain SAP30, active compounds read low 0.964 | S. cerevisiae deletion strains, locus YMR307W, strain GAS1, active compounds read low 0.99 | S. cerevisiae deletion strains, locus YNL067W, strain RPL9B, active compounds read low 0.974 | S. cerevisiae deletion strains, locus YNL071W, strain lat1, active compounds read low 0.982 | S. cerevisiae deletion strains, locus YNL128W, strain TEP1, active compounds read low 0.979 | S. cerevisiae deletion strains, locus YNL153C, strain GIM3, active compounds read low 0.965 and 1.01 | S. cerevisiae deletion strains, locus YNL175C, strain NOP13, active compounds read low 1 | S. cerevisiae deletion strains, locus YNL197C, strain WHI3, active compounds read low 1.01 | S. cerevisiae deletion strains, locus YNL209W, strain ssb2, active compounds read low 0.984 | S. cerevisiae deletion strains, locus YNL224C, strain SQS1, active compounds read low 1.02 | S. cerevisiae deletion strains, locus YNL233W, strain BNI4, active compounds read low 0.99 | S. cerevisiae deletion strains, locus YNL248C, strain rpa49, active compounds read low 0.976 | S. cerevisiae deletion strains, locus YNL250W, strain rad50, active compounds read low 0.964 | S. cerevisiae deletion strains, locus YNL271C, strain bni1, active compounds read low 0.986 | S. cerevisiae deletion strains, locus YNL298W, strain CLA4, active compounds read low 0.982 | S. cerevisiae deletion strains, locus YNL307C, strain MCK1, active compounds read low 0.989 | S. cerevisiae deletion strains, locus YNL322C, strain KRE1 (second series), active compounds read low 0.955 | S. cerevisiae deletion strains, locus YNL322C, strain KRE1, active compounds read low 0.986 and 1 | S. cerevisiae deletion strains, locus YNR049C, strain mso1, active compounds read low 0.954 | S. cerevisiae deletion strains, locus YNR052C, strain pop2, active compounds read low 0.974 | S. cerevisiae deletion strains, locus YOL006C, strain TOP1, active compounds read low 0.921 | S. cerevisiae deletion strains, locus YOL012C, strain htz1 0.923 | S. cerevisiae deletion strains, locus YOL147C, strain pex11, active compounds read low 0.99 | S. cerevisiae deletion strains, locus YOR001W, strain rrp6, active compounds read low 0.998 | S. cerevisiae deletion strains, locus YOR061W, strain CKA2, active compounds read low 0.949 | S. cerevisiae deletion strains, locus YOR069W, strain VPS5, active compounds read low 0.987 | S. cerevisiae deletion strains, locus YOR070C, strain gyp1, active compounds read low 0.991 | S. cerevisiae deletion strains, locus YOR080W, strain dia2, active compounds read low 0.976 | S. cerevisiae deletion strains, locus YOR083W, strain WHI5 (second series), active compounds read low 1.02 | S. cerevisiae deletion strains, locus YOR083W, strain WHI5, active compounds read low 0.946 | S. cerevisiae deletion strains, locus YOR106W, strain vam3, active compounds read low 0.93 | S. cerevisiae deletion strains, locus YOR136W, strain idh2, active compounds read low 0.99 | S. cerevisiae deletion strains, locus YOR144C, strain elg1, active compounds read low 0.999 | S. cerevisiae deletion strains, locus YOR184W, strain ser1, active compounds read low 0.993 | S. cerevisiae deletion strains, locus YOR265W, strain rbl2, active compounds read low 0.989 | S. cerevisiae deletion strains, locus YOR270C, strain vph1, active compounds read low 0.929 | S. cerevisiae deletion strains, locus YOR290C, strain snf2, active compounds read low 0.933 | S. cerevisiae deletion strains, locus YOR316C, strain cot1, active compounds read low 0.978 | S. cerevisiae deletion strains, locus YPL051W, strain arl3, active compounds read low 1.01 | S. cerevisiae deletion strains, locus YPL055C, strain LGE1, active compounds read low 0.988 | S. cerevisiae deletion strains, locus YPL078C, strain atp4, active compounds read low 0.963 | S. cerevisiae deletion strains, locus YPL106C, strain sse1, active compounds read low 0.925 | S. cerevisiae deletion strains, locus YPL240C, strain hsp82, active compounds read low 0.986 | S. cerevisiae deletion strains, locus YPL241C, strain CIN2, active compounds read low 1.03 and 1 | S. cerevisiae deletion strains, locus YPR119W, strain clb2, active compounds read low 0.991 | S. cerevisiae deletion strains, locus YPR141C, strain kar3, active compounds read low 0.962 | S. cerevisiae deletion strains, locus YPR163C, strain tif3, active compounds read low 1 | S. cerevisiae deletion strains, locus YPR167C, strain met16, active compounds read low 0.972 | S. cerevisiae deletion strains, strain wtn01, active compounds read low 0.984 | S. cerevisiae strains, strain wild type, active compounds read low 0.993
